The values that follow come from PubChem BioAssay (NCI).

The structures appear in SMILES notation. About 83,000 compounds went through this panel and 20% of them were active in at least one assay; those are over-represented in the sample as a whole.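 Negative percent growth values reflect cell death: -40 means 40% of the cells present at the start died, and -100 means all died.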 Unmarked numbers belong to inactive results. Activity calls are given as the source filed them. How the source made its calls: active means growth percent below 10; inactive means the rest.

Holding throughout (assay): NCI-60 one-dose screen, 48 h (100 = growth as untreated, 0 = no growth, -100 = all killed)
In assay [1] the test system is HCT-15 colon. The following applies: 10 µM unless noted.
The test system of assay [2] is HT29 colon. The note with it: 10 µM unless noted.
For assay [3], the system named is SNB-75 CNS. The note with it: 10 µM unless noted.
Assay [4] deals with SNB-19 CNS. The note with it: 10 µM unless noted.
Assay [5] relates to U251 CNS. The following applies: 10 µM unless noted.
Assay [6] has as its system PC-3 prostate. The note with it: 10 µM unless noted.
Assay [7] concerns SK-MEL-5 melanoma. The note with it: 10 µM unless noted.
Assay [8] deals with UACC-62 melanoma. The following applies: 10 µM unless noted.
The test system of assay [9] is SK-MEL-28 melanoma. The note with it: 10 µM unless noted.
The test system of assay [10] is SK-MEL-2 melanoma. The note with it: 10 µM unless noted.
For assay [11], the system named is EKVX NSCLC. The following applies: 10 µM unless noted.
For assay [12], the system named is SN12C renal. The note with it: 10 µM unless noted.
The test system of assay [13] is UO-31 renal. The following applies: 10 µM unless noted.
In assay [14] the test system is ACHN renal. The note with it: 10 µM unless noted.
The test system of assay [15] is CAKI-1 renal. The following applies: 10 µM unless noted.
For assay [16], the system named is A498 renal. The note with it: 10 µM unless noted.
The subject of assay [17] is CCRF-CEM leukemia. The note with it: 10 µM unless noted.
In assay [18] the test system is MOLT-4 leukemia. The note with it: 10 µM unless noted.
Assay [19] relates to LOX IMVI melanoma. The note with it: 10 µM.
For assay [20], the system named is TK-10 renal. The following applies: 10 µM unless noted.

Take `c1cc(CNCCNCc2ccncc2)ccn1`: the growth in [1] was 110%; in assay [2], 109%; in assay [3], 92.5%; in [4], 104%; in [5], 101%; in assay [6], 92.1%. Further, the growth in [7] is 107%; in assay [8], 101%; in assay [9], 101%; in [10], 104%; in [11], 99.6%; in [12], 98.5%. For the same molecule, the growth in assay [13] is 83.7%; in assay [14] it was 109%; in assay [15], 91.3%; in [16] it was 116%; in [17], 89.5%; in [18], 84.1%.
Regarding `CC(C)c1ccc(C(=O)OCCCl)cc1`, the growth is 94% in assay [1]; 109% in assay [2]; 94% in assay [3]; 91.1% in assay [4]; 101% in assay [5]; 106% in assay [6]. Moreover, the growth in assay [7] was 100%; in assay [8], 110%; in assay [19], 97.1%; in assay [9] it was 92%; in [11] it was 102%; in [13] it was 92.6%. Moreover, the growth in assay [20] was 94.6%; in assay [14], 94.5%; in assay [15], 383%; in assay [16], 92.7%; in [18], 100%.
Turning to `CCC12OC(COc3ccccc3)CN1CCN2c1ccccc1` (centres undefined), the growth is 105% [100 µM] in assay [1]; 111% [100 µM] in [2]; 84.4% [100 µM] in assay [3]; 96.9% [100 µM] in assay [4]; 101% [100 µM] in assay [5]; 102% [100 µM] in assay [6]. The growth in assay [7] was 104% [100 µM]; in assay [8], 89.5% [100 µM]; in assay [9] it was 103% [100 µM]; in assay [10] it was 99.4% [100 µM]; in assay [11], 95.2% [100 µM]; in [12] it was 96.1% [100 µM]. In addition, the growth is 75.2% [100 µM] in assay [13]; 146% [100 µM] in assay [20]; 97.3% [100 µM] in assay [14]; 89% [100 µM] in assay [15]; 107% [100 µM] in [16]; 101% [100 µM] in assay [17]. In addition, the growth in assay [18] is 94.5% [100 µM].
As to `CC(=O)N(CCCCCCN(C(C)=O)C(C)=O)C(C)=O`, the growth is 107% [100 µM] in assay [1]; 114% [100 µM] in [2]; 87.9% [100 µM] in assay [3]; 99.2% [100 µM] in assay [4]; 107% [100 µM] in assay [5]; 104% [100 µM] in assay [6]. In addition, the growth is 104% [100 µM] in assay [7]; 97% [100 µM] in assay [8]; 105% [100 µM] in assay [9]; 117% [100 µM] in assay [10]; 106% [100 µM] in assay [11]; 103% [100 µM] in assay [12]. The growth is 98.1% [100 µM] in assay [13]; 116% [100 µM] in assay [20]; 104% [100 µM] in assay [14]; 98.7% [100 µM] in assay [15]; 108% [100 µM] in [16]; 103% [100 µM] in [17]. The growth in assay [18] is 113% [100 µM].
Turning to `CC1CCC(C(C)(C)[N+](C)(C)C)CC1` (centres undefined), the growth in [1] is 98.1%; in assay [2], 97.8%; in assay [3], 89%; in assay [4] it was 101%; in assay [5] it was 96.6%; in assay [6], 96.9%. Besides, the growth in [7] was 103%; in assay [8], 104%; in assay [19] it was 102%; in assay [10], 114%; in assay [11] it was 96.6%; in assay [12] it was 102%. Also, the growth is 94.8% in [13]; 95.6% in assay [20]; 105% in assay [14]; 103% in [15]; 86.8% in assay [16]; 98.4% in assay [17]. Besides, the growth in assay [18] was 101%.
With `Oc1ccc(N=Cc2ccc(OCc3ccccc3)cc2)cc1`, the growth in assay [1] was 96.6%; in assay [2], 109%; in assay [3], 92.1%; in [4], 91.3%; in assay [5], 102%; in assay [6], 92.5%. The growth in [7] is 92.2%; in [8] it was 88.6%; in assay [19] it was 100%; in [9], 106%; in [12], 101%; in [13], 79.9%. Further, the growth in assay [20] was 99.3%; in assay [14] it was 99.7%; in assay [15] it was 98.1%; in assay [16], 75.8%; in assay [17], 82.4%; in [18], 97.1%.
`COc1ccc(/C=C\C(=O)/C=C/c2ccc(OC)cc2)cc1`: the growth in [1] is -13.7% (active); in assay [2], 49.3%; in assay [3], 103%; in [4] it was 89.3%; in assay [5], 63.8%; in assay [6] it was 62.3%. Also, the growth in [7] was 91.7%; in assay [8], 70.4%; in assay [9], 106%; in [10], 123%; in assay [11], 93.2%; in assay [12] it was 90.3%. The growth in assay [13] is 69.1%; in assay [20], 116%; in [14] it was 95.5%; in assay [15] it was 87.5%; in [16], 174%; in assay [17] it was 37.4%. In addition, the growth in assay [18] is 68.2%.
